Test results: PubChem BioAssay AID624381 (The Scripps Research Institute Molecular Screening Center, 2012)
Out of some 2,300 compounds screened, about 430 (19%) were called active.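 How the source made its calls: active means mean activation across triplicates above the hit threshold derived in the original primary screen (cut at about 15% in these data); inactive means the rest.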 A selection follows.

What follows are compounds tested against 5-hydroxytryptamine receptor 2A (Mus musculus) (UniProt P35363) (assay: mouse HTR2A agonists, beta-arrestin recruitment, confirmation, cell-based, luminescence, CHO-K1 PathHunter, triplicate (AID 624381)). Settings: at 7.6 µM, stronger effect = higher value, DMSO 0%, 30 µM serotonin 100%.
Chain of 5-hydroxytryptamine receptor 2A (Mus musculus) (P35363 whole entry, looked up): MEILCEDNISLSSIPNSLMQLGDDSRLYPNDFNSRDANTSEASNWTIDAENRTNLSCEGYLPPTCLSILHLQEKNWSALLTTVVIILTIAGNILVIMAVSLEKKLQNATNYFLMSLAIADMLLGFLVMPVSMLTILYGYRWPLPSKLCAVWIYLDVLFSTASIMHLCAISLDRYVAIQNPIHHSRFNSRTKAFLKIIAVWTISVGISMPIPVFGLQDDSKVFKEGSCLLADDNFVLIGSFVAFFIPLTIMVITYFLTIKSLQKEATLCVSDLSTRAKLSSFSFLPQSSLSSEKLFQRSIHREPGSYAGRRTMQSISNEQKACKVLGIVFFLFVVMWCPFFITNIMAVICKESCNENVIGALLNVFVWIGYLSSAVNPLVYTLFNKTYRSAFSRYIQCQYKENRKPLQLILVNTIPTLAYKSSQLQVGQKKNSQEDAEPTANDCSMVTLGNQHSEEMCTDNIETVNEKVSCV

| Structure (SMILES) | activation |
| --- | --- |
| CC(C)Oc1ccccc1C(=O)NC(CO)C(=O)O (stereo not drawn) | 0.21% (inactive) |
| OCC1(Cc2ccccc2)CCN(Cc2cc3ccccc3o2)CC1 | 81.8% (active) |
| CC1(Cc2cccc(C#N)c2)C(=O)Nc2ccc(-c3cccc(C(F)(F)F)c3)cc21 (stereo not drawn) | -0.38% (inactive) |
| CSc1ncnc2c1ncn2CCCNCc1cccs1 | -4.72% (inactive) |
| Cn1c2c(c(=O)n(C)c1=O)C(c1ccc(O)cc1)Nc1ccccc1O2 (stereo not drawn) | -3.78% (inactive) |
| Cc1[nH]c2ccccc2c1CCN(Cc1cccs1)C(=S)NC(C)(C)C | 4.41% (inactive) |
| CSc1nsc(SCC(=O)Nc2cc(C(=O)O)ccc2C)n1 | 1.2% (inactive) |
| C=CCn1c(=NC(=O)c2cccs2)sc2cc(NC(C)=O)ccc21 | -1% (inactive) |
| CCn1cc(C(=O)OCC(=O)Nc2cccc(C)c2)c(=O)c2ccc(C)nc21 | -1.9% (inactive) |
| COC(=O)[C@@]1(Cc2ccc(F)cc2)[C@H]2c3cc(C(=O)N(C)C)n(CCc4c[nH]c5ccc(OC)cc45)c3C[C@H]2CN1C(=O)c1ccccc1 | 10.9% (inactive) |
| O=C(NCCCN1CCN(c2ccccc2F)CC1)C1CCC(=O)N1C1CCCCC1 (stereo not drawn) | 41.4% (active) |
| CCCN(CCc1ccccc1)C1CCc2c(O)cccc2C1 (stereo not drawn) | 164% (active) |
| COc1ccc(CNC(=O)c2ccc(NS(=O)(=O)c3ccc4[nH]c(=O)[nH]c4c3)cc2)cc1OC | -3.98% (inactive) |
| O=C(COC(=O)c1cc(S(=O)(=O)N2CCOCC2)ccc1F)NC1CC1 | -1.03% (inactive) |
| CCCC(=O)N=c1sc2cccc(F)c2n1C | -2.76% (inactive) |
| FC(F)(F)COc1nc(N2CCCCC2)nc(N2CCNCC2)n1 | 8.3% (inactive) |
| CCCCC(CC)CNC(=O)CCCCn1c(=O)[nH]c2ccsc2c1=O (stereo not drawn) | -3.5% (inactive) |
| COc1ccc2c(Cl)c(-c3nnco3)sc2c1 | -2.25% (inactive) |
| Cc1cccc(CN2CCN(C3CN(Cc4cn(Cc5cc(C)cc(C)c5)nn4)S(=O)(=O)C3)CC2)c1 (stereo not drawn) | 8.35% (inactive) |

| Structure (SMILES) | activation |
| --- | --- |
| O=S(=O)(c1ccc(OCC(O)CN2CCN(c3ccccc3Cl)CC2)cc1)N1CCOCC1 (stereo not drawn) | 41.2% (active) |
| COc1ccc(N2CC(C(=O)NCCN3C(=O)S/C(=C\c4cccnc4)C3=O)CC2=O)c(OC)c1 (stereo not drawn) | -1.44% (inactive) |
| CCOC(=O)c1ccc(NC(=O)Cn2cnc3cc(C)c(C)cc32)cc1 | -2.29% (inactive) |
| O=C(O)c1ccc(S(=O)(=O)N2CCC(Cc3ccccc3)CC2)cc1 | -0.19% (inactive) |
| COc1ccc(/C(=N\O)c2nccc3cc(OC)c(OC)cc23)cc1OC | -3.02% (inactive) |
| CCOC(=O)/C=c1\s/c(=C\c2ccccc2OC)c(=O)n1CC(=O)N1CCOCC1 | -3.42% (inactive) |
| CC(C)c1cc(C(=O)O)on1 | 13.4% (inactive) |
| Fc1ccc2[nH]c3c(N4CCSCC4)ncnc3c2c1 | 3.26% (inactive) |
| CO/N=C/CC(=O)c1ccc(OC)cc1 | -1.94% (inactive) |
| COC(=O)c1cc(N2CCNCC2)nc2ccccc12 | 2.65% (inactive) |
| O=C(NCc1ccco1)c1cccn2c(=O)c3c4c(sc3nc12)CCCC4 | -1.08% (inactive) |
| O=C(Nc1ccc2c(c1)[C@@H]1C[C@@H](CC(=O)N3CCCCC3)O[C@@H](CO)[C@@H]1O2)NC1CCCCC1 | -4.45% (inactive) |
| O=C(Nc1cccc2cccnc12)c1ccc2sc([C@H]3C[C@H](O)[C@@H](CO)O3)nc2c1 | 4.32% (inactive) |
| O=C(OCC(=O)N1CCOCC1)c1ccc2ccccc2c1 | -4.74% (inactive) |
| CCCCNc1c(-c2cccc(Sc3ccc(OC)cc3)c2)nc2ccccn12 | 5.41% (inactive) |
| Cc1ccc(S(=O)(=O)N2CCN(c3ncnc4ccccc34)CC2)cc1 | 9.56% (inactive) |
| Cc1oc2cc(Br)c(O)c(Br)c2c1C(=O)c1ccccc1 | -2.71% (inactive) |
| CS(=O)(=O)c1ccc2nc(NC(=O)C3CCCCC3)sc2c1 | -0.86% (inactive) |
| COC(=O)c1ccc(CSc2nnc(NC(C)C)s2)cc1 | -5.43% (inactive) |
